One assay concerns the target POU1 (OCT1 POU domain) (human, UniProt P14859 260-458). The assay is described as follows: EMSA-SELEX-seq; no BOB1; 20 mM Tris-HCl pH 7.6, 140 mM NaCl, 10% glycerol, 0.5 mM EDTA, 0.05% Triton X-100, 0.1 mg/mL BSA, 0.1 mg/mL poly(dI-dC), 5 mM DTT, room temperature, 20 min; high values mean tight binding. The settings on record: protein: recombinant; dsDNA, one strand shown. The method, boiled down:
(§1)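 With or without 28 ng coactivator protein, 30 ng of tagged POU-domain protein was combined with 300 ng of a PCR-amplified double-stranded random 35-nt library in 20 μL Tris–HCl pH 7.6 binding buffer for 20 min at RT. The protein came from E. coli BL21 and had been purified under denaturing conditions and renatured. Four rounds of cutting complex bands from native 6% PAGE, elution and PCR amplification preceded Illumina sequencing. The binding preference figure is the percentage of sequenced 8-mers matching a motif pattern.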

The next assay concerns the target T1, POU2 (OCT2 POU domain) (human, UniProt P09086 175-386).
T1 sequence: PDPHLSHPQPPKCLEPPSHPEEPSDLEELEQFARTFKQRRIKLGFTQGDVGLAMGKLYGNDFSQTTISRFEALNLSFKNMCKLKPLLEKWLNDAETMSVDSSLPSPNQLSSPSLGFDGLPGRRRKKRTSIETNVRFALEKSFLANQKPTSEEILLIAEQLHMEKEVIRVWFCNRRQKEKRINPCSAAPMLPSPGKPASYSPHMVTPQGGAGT
The description is as above. The settings on record: protein: recombinant; dsDNA, one strand shown. The method, boiled down:
as §1

Assay [1] addresses POU1 (OCT1 POU domain);BOB1 (OBF1, OCA-B) (human;human, UniProt P14859;Q16633 260-458;1-256, |). In words: EMSA-SELEX-seq; with BOB1 (ternary complex band); 20 mM Tris-HCl pH 7.6, 140 mM NaCl, 10% glycerol, 0.5 mM EDTA, 0.05% Triton X-100, 0.1 mg/mL BSA, 0.1 mg/mL poly(dI-dC), 5 mM DTT, room temperature, 20 min; high values mean tight binding. To be noted: protein: recombinant;recombinant; copies: 1;1; dsDNA, one strand shown. Summed up: as §1

The target in assay [2] is T2, POU2 (OCT2 POU domain);BOB1 (OBF1, OCA-B) (human;human, UniProt P09086;Q16633 175-386;1-256, |).
T2 sequence 1: T1 sequence
T2 sequence 2: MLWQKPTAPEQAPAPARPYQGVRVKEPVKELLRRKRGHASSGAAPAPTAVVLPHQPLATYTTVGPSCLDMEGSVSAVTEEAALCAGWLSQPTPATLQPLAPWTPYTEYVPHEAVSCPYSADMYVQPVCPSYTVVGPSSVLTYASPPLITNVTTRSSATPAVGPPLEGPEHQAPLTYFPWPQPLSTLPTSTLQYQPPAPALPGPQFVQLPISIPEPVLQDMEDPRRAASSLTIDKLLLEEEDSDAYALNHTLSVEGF
The description is as above. To be noted: protein: recombinant;recombinant; copies: 1;1; dsDNA, one strand shown. Summed up:
as §1

Chain of POU1 (OCT1 POU domain) (P14859 260-458): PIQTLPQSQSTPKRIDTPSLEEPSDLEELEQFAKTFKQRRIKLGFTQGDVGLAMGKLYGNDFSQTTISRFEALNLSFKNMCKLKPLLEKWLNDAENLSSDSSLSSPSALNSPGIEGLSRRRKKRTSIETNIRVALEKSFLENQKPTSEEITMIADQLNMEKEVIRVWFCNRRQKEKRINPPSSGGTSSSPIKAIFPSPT

For ATTCTAAA, the binding signal in the assay with POU1 (OCT1 POU domain) was 0.0946 % of ANNNNAAN 8-mers; with POU2 (OCT2 POU domain), 0.123 % of ANNNNAAN 8-mers; in assay [1], 0.0542 % of ANNNNAAN 8-mers; in assay [2], 0.0726 % of ANNNNAAN 8-mers.

Regarding AGAGCAAA, the binding signal was 0.0374 % of ANNNNAAN 8-mers with POU1 (OCT1 POU domain), 0.0293 % of ANNNNAAN 8-mers in the assay with POU2 (OCT2 POU domain), 0.0433 % of ANNNNAAN 8-mers in assay [1] and 0.0413 % of ANNNNAAN 8-mers in assay [2].

ATGGTAAG: the binding signal in the assay with POU1 (OCT1 POU domain) was 0.0984 % of ANNNNAAN 8-mers; with POU2 (OCT2 POU domain), 0.127 % of ANNNNAAN 8-mers; in assay [1], 0.071 % of ANNNNAAN 8-mers; in assay [2] it was 0.09 % of ANNNNAAN 8-mers.

As for AGCGCAAA, the binding signal was 0.0263 % of ANNNNAAN 8-mers with POU1 (OCT1 POU domain), 0.0305 % of ANNNNAAN 8-mers in the assay with POU2 (OCT2 POU domain), 0.0324 % of ANNNNAAN 8-mers in assay [1] and 0.0215 % of ANNNNAAN 8-mers in assay [2].

As to ACGGTAAT, the binding signal was 0.0984 % of ANNNNAAN 8-mers in the assay with POU1 (OCT1 POU domain), 0.143 % of ANNNNAAN 8-mers with POU2 (OCT2 POU domain), 0.0741 % of ANNNNAAN 8-mers in assay [1] and 0.109 % of ANNNNAAN 8-mers in assay [2].

As for ATCCTAAC, the binding signal in the assay with POU1 (OCT1 POU domain) was 0.0172 % of ANNNNAAN 8-mers; with POU2 (OCT2 POU domain) it was 0.0299 % of ANNNNAAN 8-mers; in assay [1], 0.023 % of ANNNNAAN 8-mers; in assay [2] it was 0.0355 % of ANNNNAAN 8-mers.

As to AACGAAAT, the binding signal was 0.0744 % of ANNNNAAN 8-mers with POU1 (OCT1 POU domain), 0.0783 % of ANNNNAAN 8-mers with POU2 (OCT2 POU domain), 0.0675 % of ANNNNAAN 8-mers in assay [1] and 0.0636 % of ANNNNAAN 8-mers in assay [2].

Turning to AGATTAAG, the binding signal with POU1 (OCT1 POU domain) was 0.0656 % of ANNNNAAN 8-mers; with POU2 (OCT2 POU domain), 0.088 % of ANNNNAAN 8-mers; in assay [1], 0.0581 % of ANNNNAAN 8-mers; in assay [2], 0.0619 % of ANNNNAAN 8-mers.

As to ACCTAAAG, the binding signal was 0.0145 % of ANNNNAAN 8-mers with POU1 (OCT1 POU domain), 0.0173 % of ANNNNAAN 8-mers with POU2 (OCT2 POU domain), 0.0219 % of ANNNNAAN 8-mers in assay [1] and 0.0223 % of ANNNNAAN 8-mers in assay [2].

ATCAGAAT: the binding signal in the assay with POU1 (OCT1 POU domain) is 0.085 % of ANNNNAAN 8-mers; with POU2 (OCT2 POU domain), 0.116 % of ANNNNAAN 8-mers; in assay [1], 0.0777 % of ANNNNAAN 8-mers; in assay [2] it was 0.0784 % of ANNNNAAN 8-mers.

For the sequence ATATAAAT, the binding signal is 0.16 % of ANNNNAAN 8-mers with POU1 (OCT1 POU domain), 0.222 % of ANNNNAAN 8-mers with POU2 (OCT2 POU domain), 0.108 % of ANNNNAAN 8-mers in assay [1] and 0.116 % of ANNNNAAN 8-mers in assay [2].

Regarding ATGTGAAG, the binding signal is 0.0484 % of ANNNNAAN 8-mers with POU1 (OCT1 POU domain), 0.0627 % of ANNNNAAN 8-mers with POU2 (OCT2 POU domain), 0.046 % of ANNNNAAN 8-mers in assay [1] and 0.0429 % of ANNNNAAN 8-mers in assay [2].

As to ATGTTAAC, the binding signal with POU1 (OCT1 POU domain) is 0.0645 % of ANNNNAAN 8-mers; in the assay with POU2 (OCT2 POU domain) it was 0.0938 % of ANNNNAAN 8-mers; in assay [1], 0.0578 % of ANNNNAAN 8-mers; in assay [2], 0.0586 % of ANNNNAAN 8-mers.

On to AAATAAAG, for which the binding signal in the assay with POU1 (OCT1 POU domain) is 0.156 % of ANNNNAAN 8-mers; with POU2 (OCT2 POU domain), 0.151 % of ANNNNAAN 8-mers; in assay [1], 0.168 % of ANNNNAAN 8-mers; in assay [2] it was 0.171 % of ANNNNAAN 8-mers.

Take AAATAAAT: the binding signal with POU1 (OCT1 POU domain) was 0.261 % of ANNNNAAN 8-mers; with POU2 (OCT2 POU domain), 0.275 % of ANNNNAAN 8-mers; in assay [1], 0.232 % of ANNNNAAN 8-mers; in assay [2] it was 0.22 % of ANNNNAAN 8-mers.

In the case of AAGACAAA, the binding signal is 0.0538 % of ANNNNAAN 8-mers with POU1 (OCT1 POU domain), 0.0472 % of ANNNNAAN 8-mers with POU2 (OCT2 POU domain), 0.0706 % of ANNNNAAN 8-mers in assay [1] and 0.0438 % of ANNNNAAN 8-mers in assay [2].

Turning to ACTGAAAT, the binding signal is 0.0522 % of ANNNNAAN 8-mers with POU1 (OCT1 POU domain), 0.0639 % of ANNNNAAN 8-mers with POU2 (OCT2 POU domain), 0.0472 % of ANNNNAAN 8-mers in assay [1] and 0.0495 % of ANNNNAAN 8-mers in assay [2].

For the sequence ACGAAAAC, the binding signal with POU1 (OCT1 POU domain) was 0.0256 % of ANNNNAAN 8-mers; with POU2 (OCT2 POU domain) it was 0.0259 % of ANNNNAAN 8-mers; in assay [1], 0.0289 % of ANNNNAAN 8-mers; in assay [2] it was 0.0264 % of ANNNNAAN 8-mers.

On to AAAGTAAA, for which the binding signal was 0.0988 % of ANNNNAAN 8-mers with POU1 (OCT1 POU domain), 0.0714 % of ANNNNAAN 8-mers with POU2 (OCT2 POU domain), 0.114 % of ANNNNAAN 8-mers in assay [1] and 0.0759 % of ANNNNAAN 8-mers in assay [2].

With ACTCCAAA, the binding signal was 0.0259 % of ANNNNAAN 8-mers in the assay with POU1 (OCT1 POU domain), 0.0219 % of ANNNNAAN 8-mers with POU2 (OCT2 POU domain), 0.0277 % of ANNNNAAN 8-mers in assay [1] and 0.0149 % of ANNNNAAN 8-mers in assay [2].

Regarding AAGTAAAA, the binding signal with POU1 (OCT1 POU domain) is 0.108 % of ANNNNAAN 8-mers; with POU2 (OCT2 POU domain), 0.0967 % of ANNNNAAN 8-mers; in assay [1], 0.132 % of ANNNNAAN 8-mers; in assay [2] it was 0.0693 % of ANNNNAAN 8-mers.

Consider AGTGCAAA, for which the binding signal was 0.0873 % of ANNNNAAN 8-mers with POU1 (OCT1 POU domain), 0.0593 % of ANNNNAAN 8-mers with POU2 (OCT2 POU domain), 0.126 % of ANNNNAAN 8-mers in assay [1] and 0.0743 % of ANNNNAAN 8-mers in assay [2].

Take ATCGGAAC: the binding signal was 0.0175 % of ANNNNAAN 8-mers in the assay with POU1 (OCT1 POU domain), 0.0242 % of ANNNNAAN 8-mers with POU2 (OCT2 POU domain), 0.023 % of ANNNNAAN 8-mers in assay [1] and 0.0231 % of ANNNNAAN 8-mers in assay [2].

As for ACCCCAAT, the binding signal is 0.0145 % of ANNNNAAN 8-mers with POU1 (OCT1 POU domain), 0.0167 % of ANNNNAAN 8-mers with POU2 (OCT2 POU domain), 0.0172 % of ANNNNAAN 8-mers in assay [1] and 0.019 % of ANNNNAAN 8-mers in assay [2].

For the sequence AATCAAAT, the binding signal in the assay with POU1 (OCT1 POU domain) was 0.295 % of ANNNNAAN 8-mers; with POU2 (OCT2 POU domain) it was 0.212 % of ANNNNAAN 8-mers; in assay [1], 0.419 % of ANNNNAAN 8-mers; in assay [2] it was 0.301 % of ANNNNAAN 8-mers.

As to ATATGAAC, the binding signal is 0.0389 % of ANNNNAAN 8-mers with POU1 (OCT1 POU domain), 0.0495 % of ANNNNAAN 8-mers with POU2 (OCT2 POU domain), 0.03 % of ANNNNAAN 8-mers in assay [1] and 0.0528 % of ANNNNAAN 8-mers in assay [2].

The record behind these values is PMC10812921, “Transcriptional Coactivator BOB1 (OBF1, OCA-B) Modulates the Specificity of DNA Recognition by the POU-Domain Factors OCT1 and OCT2 in a Monomeric Configuration”.
